# Data taken from PubChem BioAssay AID652104 (National Center for Advancing Translational Sciences (NCATS), 2013).
# Out of some 410,000 compounds screened, about 7,200 (1.8%) were called active. Entries that show only a call come without a potency. Another 7% or so got no clear call; they are omitted. Calls follow the shape of the dose curve; as a rule, active = well fitted activation curve with a large enough effect; inconclusive = small, poorly fitted or top-dose-only effect, or another doubt; inactive = no such curve, though single readings can be large or run the other way. Many of the other results were omitted from the sample, so actives are more common in it than they were.
# Assay: qHTS of TDP-43 Inhibitors; also: nearly all actives have a fitted effect of over 50% in size
# Conditions: TDP-43 expressing yeast growth rescue, BacTiter-Glo, 24 h; series mostly up to 46.1 µM
# Description: The goal of this project is to identify new chemical probes capable of reversing the toxicity associated with TDP-43 which is associated with frontotemporal lobar degeneration and amyotrophic lateral sclerosis. These compounds will provide a complementary approach to deciphering the tangled mechanisms of toxicity and protection that we have uncovered through genome-wide genetic screens and are beginning to uncover in a large-scale proteomics analysis with mass spectroscopy.
# To this end, a miniaturized assay was developed to be screened against the Molecular Libraries Small Molecule Repository (MLSMR) to discover TDP-43 inhibitors. Please note that in the set-up this yeast-based assay compounds that inhibit as TDP-43, have a read-out as activators.
# NIH Chemical Genomics Center [NCGC]
# NIH Molecular Libraries Probe Centers Network [MLPCN]
# Assay Submitter (PI): Susan Lindquist, Whitehead Institute/MIT
# Dispense 2.5 microL yeast galactose medium per 1536-well plate, pin compound, dispense 2.5 microL TDP-43 expressing yeast in galactose medium at OD600=0.02 (pregrown in raffinose medium to mid-log phase) per well, incubate for 24 hr at 30 deg C, and cell growth will be measured using 5 microL of Bactiter/Glo reagent to entire plate and read using Luminescence Protocol in ViewLux.
# Potency is read from the fitted curve at half-maximal effect.
row,Compound,Potency
1,ClC(Cl)(Cl)c1ccccc1,inactive
2,Cn1c(C(=O)N2CCC(C(=O)N3CCC4(CC3)OCCO4)CC2)cc2sccc21,inactive
3,c1cc2c(cc1CCNC1CCCCCC1)OCO2,inactive
4,O=c1[nH]c2ccccc2n1C1CCN(C(c2ccnc3ccccc23)c2nnnn2Cc2ccccc2)CC1 (stereo not given),inactive
5,N#Cc1ccc(Cn2cc(C(=O)c3ccco3)c3ccccc32)cc1,17.8 µM (active)
6,COC(=O)C1=C(c2ccc(F)cc2OCc2ccccc2)C[C@@H]2CC[C@H]1N2C(=O)NCc1ccc2[nH]ccc2c1,inactive
7,C[C@@H]1C[C@@H]2O[C@H]2/C=C\C=C\C(=O)Cc2c(Cl)c(O)cc(O)c2C(=O)O1,11.2 µM (active)
8,Cc1cc(=O)oc2c(C)c(OCC(=O)N3CCN(Cc4ccc5c(c4)OCO5)CC3)ccc12,inactive
9,COc1ccc(CNCCc2ccc3c(c2)OCO3)c(OC)c1OC,inactive
10,Cc1cc(C=C2C(=O)NC(=O)NC2=O)c(C)n1-c1ccncc1,inactive
11,CC12CCC3C(CCC4CC(=O)CCC43C)C1CC(=NO)C2=O (stereo not given),15.8 µM (active)
12,Cc1ccc(-c2nc3ccccc3c(=O)n2-c2ccc(Br)cn2)cc1,inactive
13,c1ccc(CC2CCCCN2)cc1 (stereo not given),inactive
14,O=C(C1CCN(S(=O)(=O)c2ccc(Br)s2)CC1)N1CCN(c2ccccc2)CC1,inactive
15,Cc1cc(N2C(=O)C3CCCN3C2c2ccc(Cl)c(Cl)c2)no1 (stereo not given),inactive
16,Cc1ccc([C@H]2C[C@H](O)[C@@H](n3cc(COC(=O)c4ccccc4)nn3)CN2C(=O)C2CCCCC2)cc1,inactive
17,CCOC(=O)C1CN(C)CCC1=O (stereo not given),inactive
18,CCOC(=O)[C@]12Cc3cc(OC)ccc3[C@H]1N(C(C)C)C(=O)c1ccccc12,inactive
19,O=c1c2ccccc2nc(-c2ccc(Cl)cc2Cl)n1-c1ccncc1,inactive
20,CC(C)N(CC#CCC1(O)c2ccccc2-c2ccccc21)C(C)C,inactive
21,O=C(Cc1ccc(Cl)cc1)NCCN1CCN(C(=O)Cc2ccc(Cl)cc2)CC1,inactive
22,CCOc1ccc(S(=O)(=O)NCc2ccc3c(c2)OCO3)cc1C,12.6 µM (active)
23,Cc1nn(-c2ccccc2)c(C)c1NC(=O)COC(=O)Cc1ccccc1,inactive
24,O=C(CCC(=O)N1C[C@H]2C[C@@H](C1)c1cccc(=O)n1C2)NCc1ccccc1C(F)(F)F,inactive
25,COc1cccc(C(c2nnnn2-c2ccc3c(c2)OCCO3)N2CCC3(CC2)C(=O)NCN3c2ccccc2)c1OC (stereo not given),inactive
26,O=C(NC1CCCCC1)N1Cc2cc(N3CCCCC3)ccc2-n2nncc2C1,inactive
27,O=c1[nH]c2ccccc2n1C1CCN(C(c2ccccc2)c2nnnn2Cc2ccccc2)CC1 (stereo not given),inactive
28,Nc1ccc(Cc2ccc(N)c(Cl)c2)cc1Cl,12.6 µM (active)

row,Compound,Potency
1,CCOC(=O)c1cccc(C2=C(CNC(=O)c3ccncc3)[C@H]3CC[C@@H](C2)N3Cc2ccccc2)c1,inactive
2,Cc1nc2ccccc2c(=O)n1-c1ccc(Cl)cc1Cl,15.8 µM (active)
3,Cc1ccnc(-n2c(C)cc(/C=C3\C(=O)NC(=S)N(C)C3=O)c2C)c1,35.5 µM (active)
4,O=c1c2ccccc2nc(CBr)n1-c1ccc(Cl)cc1,inactive
5,O=C(Nc1ccc(Cl)cc1C(=O)c1ccccc1)c1cc(Cl)cc(Cl)c1,inactive
6,c1cc2c(cc1[C@H]1OC[C@H]3[C@@H]1CO[C@@H]3c1ccc3c(c1)OCO3)OCO2,11.2 µM (active)
7,CN(C(=O)c1cccc(NC(=O)Cc2cccc([N+](=O)[O-])c2)c1)C1CCCCC1,inactive
8,c1cc2c(c(NC3=NCCCS3)c1)CCCC2,inactive
9,CNCC[C@H](Oc1ccc(C(F)(F)F)cc1)c1ccccc1,inactive
10,Cc1ccc([C@H]2C[C@H](O)[C@@H](n3cc(COC(=O)c4ccccc4)nn3)CN2CC2CCCCC2)cc1,inactive
11,Cc1cccc(Cn2cccc(C(=O)Nc3ccc4c(c3)OCCO4)c2=O)c1,inactive
12,COC(=O)C1=C(c2ccc(F)cc2OCc2ccccc2)C[C@@H]2CC[C@H]1N2C(=O)NCc1ccc(OC)c(OC)c1,inactive
13,C[N+]1(C)CCOC(O)(c2ccc(-c3ccc(C4(O)C[N+](C)(C)CCO4)cc3)cc2)C1 (stereo not given),5.01 µM (active)
14,Cc1ccc(-n2c(C)cc(/C=C3\C(=O)NC(=O)N(C)C3=O)c2C)cc1C,inactive
15,COc1ccc(-c2nn(CCC#N)cc2C(=O)Nc2ccc(C(C)=O)cc2)cc1,inactive
16,Oc1cc2c(cc1CN1CCN(c3ccccc3)CC1)OCO2,inactive
17,COC(=O)C1=C(c2ccc(F)cc2F)C[C@@H]2CC[C@H]1N2C(=O)NC1CC1,inactive
18,O=C1/C(=C\c2ccc3c(c2)OCO3)N2CCC1CC2,inactive
19,NC(=O)Cn1cc(C(=O)c2ccccc2F)c2ccccc21,inactive
20,Cc1ccc(NC(=O)N(Cc2ccc3c(c2)OCO3)C2CCN(Cc3ccccc3)CC2)cc1F,inactive
21,CC(C)Oc1ccc(NC(=O)c2cc3ccccc3o2)cc1,inactive
22,CCOC(=O)c1c(-c2ccccc2)oc2ccc(OC(=O)N(C)C)cc12,inactive
23,c1ccc(-c2nnc(SCc3nc4ccccc4[nH]3)o2)cc1,12.6 µM (active)
24,COc1ccc(-n2nnnc2C(c2cccc3ccccc23)N2CCC(n3c(=O)[nH]c4ccccc43)CC2)cc1 (stereo not given),inactive
25,C[C@]12CCC3C(CC[C@H]4[C@H](O)[C@H](O)CC[C@]34C)C1CCC2=O (stereo not given in full),inactive
26,COC(=O)C1=C(c2ccccc2OCc2ccccc2)C[C@@H]2CC[C@H]1N2C(=O)NCc1ccc(OC)cc1,35.5 µM (active)
27,CC1CNCCN1c1ccc(Cl)cc1 (stereo not given),inactive
